In PubChem BioAssay AID1159580 (chemical genetic matrix, 2015):
“And” between values parts separate entries of the source, which are not always exact repeats. Equal values may be shown once. Hit rate of the full screen: of about 5,500 compounds, about 2,000 (36%) were called active. Another 18% or so got no clear call; they are omitted. Rule as the data show it: active = normalized growth mostly below about 0.91 (no sharp cut-off); inconclusive = no clear call, values can overlap the other calls; inactive = mostly above about 0.92. The list shows a part of the results.

Assay: chemical genetic growth profiling, strain panel (AID 1159580);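 also: tested at 20 µM; growth read once vehicle control cultures reached saturation at 30 °C; 1 = growth at the plate median or of vehicle wells; lower values mean less growth of the strain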
Settings: S. cerevisiae deletion strains, growth OD

Measured: normalized growth

C[C@@H]1CC[C@@]2(NC1)O[C@H]1C[C@H]3C4CC=C5C[C@@H](O)CC[C@]5(C)C4CC[C@]3(C)C1[C@@H]2C (some centres not stated)
0.0512 (active) and 1.05 (inactive): locus YHR030C, strain SLT2, stronger effect = lower value
inactive: locus YGL167C, strain pmr1, stronger effect = lower value 0.956 | locus YHR079C, strain IRE1, stronger effect = lower value 1.03 | locus YJR066W, strain TOR1, stronger effect = lower value 0.985 | locus YKL068W, stronger effect = lower value 1.01 | locus YKL085W, strain MDH1 (second series), stronger effect = lower value 0.942 | locus YKL085W, strain MDH1, stronger effect = lower value 0.942 | locus YLR113W, strain HOG1, stronger effect = lower value 1.04 | locus YNL183C, strain NPR1, stronger effect = lower value 0.989 | locus YOL012C, strain htz1 0.198 | locus YOR231W, strain MKK1, stronger effect = lower value 1.03 | locus YPL256C, strain CLN2, stronger effect = lower value 1.07 | locus YPR141C, strain kar3, stronger effect = lower value 1.06
active: locus YAL021C, strain ccr4, stronger effect = lower value 0.0884 | locus YAL026C, strain drs2, stronger effect = lower value 0.0686 | locus YAL030W, strain snc1, stronger effect = lower value 0.0727 | locus YBL061C, strain skt5, stronger effect = lower value 0.246 | locus YBR009C, strain hhf1, stronger effect = lower value 0.0752 | locus YBR021W, strain FUR4, stronger effect = lower value 0.566 | locus YBR023C, strain chs3, stronger effect = lower value 0.189 | locus YBR171W, strain sec66, stronger effect = lower value 0.0867 | locus YBR229C, strain ROT2, stronger effect = lower value 0.132 | locus YBR231C, strain swc5, stronger effect = lower value 0.147 | locus YBR279W, strain paf1, stronger effect = lower value 0.431 | locus YCL011C, strain gbp2, stronger effect = lower value 0.0674 | locus YCL016C, strain dcc1, stronger effect = lower value 0.155 | locus YCL029C, strain bik1, stronger effect = lower value 0.0831 | locus YCL061C, strain MRC1, stronger effect = lower value 0.0777 | locus YCL069W, strain vba3, stronger effect = lower value 0.067 | locus YCR088W, strain abp1, stronger effect = lower value 0.0699 | locus YDL005C, strain med2, stronger effect = lower value 0.0923 | locus YDL035C, strain GPR1, stronger effect = lower value 0.086 | locus YDL040C, strain nat1, stronger effect = lower value 0.495 | locus YDL074C, strain BRE1, stronger effect = lower value 0.188 | locus YDL101C, strain DUN1, stronger effect = lower value 0.0946 | locus YDL134C, strain PPH21, stronger effect = lower value 0.0628 | locus YDL185W, strain tfp1, stronger effect = lower value 0.673 | locus YDL192W, strain arf1, stronger effect = lower value 0.123 | locus YDR001C, strain nth1, stronger effect = lower value 0.0751 | locus YDR069C, strain doa4, stronger effect = lower value 0.255 | locus YDR101C, strain arx1, stronger effect = lower value 0.132 | locus YDR137W, strain rgp1, stronger effect = lower value 0.644 | locus YDR159W, strain sac3, stronger effect = lower value 0.155 | locus YDR162C, strain NBP2, stronger effect = lower value 0.0581 | locus YDR195W, strain ref2 0.153 | locus YDR297W, strain sur2, stronger effect = lower value 0.0933 | locus YDR318W, strain mcm21, stronger effect = lower value 0.0863 | locus YDR334W, strain swr1, stronger effect = lower value 0.075 | locus YDR335W, strain msn5, stronger effect = lower value 0.0693 | locus YDR388W, stronger effect = lower value 0.0688 | locus YDR392W, strain spt3, stronger effect = lower value 0.0901 | locus YDR502C, strain sam2, stronger effect = lower value 0.0995 | locus YEL003W, strain gim4, stronger effect = lower value 0.0687 | locus YEL037C, strain rad23, stronger effect = lower value 0.0666 | locus YEL061C, strain CIN8 (second series), stronger effect = lower value 0.0639 | locus YER015W, strain faa2, stronger effect = lower value 0.0893 | locus YER016W, strain bim1, stronger effect = lower value 0.306 | locus YER110C, stronger effect = lower value 0.116 | locus YER111C, strain swi4, stronger effect = lower value 0.0797 | locus YER155C, strain BEM2 (second series), stronger effect = lower value 0.106 | locus YER155C, strain BEM2, stronger effect = lower value 0.0845 | locus YER167W, strain BCK2, stronger effect = lower value 0.0646 | locus YFR010W, strain ubp6, stronger effect = lower value 0.0951 | locus YGL078C, strain dbp3, stronger effect = lower value 0.898 | locus YGL086W, strain mad1, stronger effect = lower value 0.0765 | locus YGL173C, strain kem1, stronger effect = lower value 0.474 | locus YGL227W, strain vid30, stronger effect = lower value 0.0779 | locus YGL240W, strain doc1, stronger effect = lower value 0.262 | locus YGL248W, strain PDE1, stronger effect = lower value 0.0583 | locus YGL253W, strain hxk2, stronger effect = lower value 0.0617 | locus YGR135W, strain pre9, stronger effect = lower value 0.0806 | locus YGR252W, strain gcn5, stronger effect = lower value 0.254 | locus YHR013C, strain ard1, stronger effect = lower value 0.131 | locus YHR027C, strain rpn1, stronger effect = lower value 0.157 | locus YHR079C, strain IRE1 (second series), stronger effect = lower value 0.107 | locus YHR094C, strain hxt1, stronger effect = lower value 0.0989 | locus YHR129C, strain ARP1, stronger effect = lower value 0.0688 | locus YHR142W, strain chs7, stronger effect = lower value 0.0769 | locus YHR200W, strain rpn10, stronger effect = lower value 0.103 | locus YIL066C, strain RNR3, stronger effect = lower value 0.0582 | locus YIL073C, strain SPO22, stronger effect = lower value 0.144 | locus YIL125W, strain kgd1, stronger effect = lower value 0.886 | locus YIR030C, strain dcg1, stronger effect = lower value 0.0978 | locus YJL092W, strain hpr5, stronger effect = lower value 0.0727 | locus YJL095W, strain BCK1 (second series), stronger effect = lower value 0.0644 | locus YJL115W, strain asf1, stronger effect = lower value 0.0841 | locus YJL129C, strain trk1, stronger effect = lower value 0.0945 | locus YJL134W, strain LCB3, stronger effect = lower value 0.0822 | locus YJL154C, strain vps35, stronger effect = lower value 0.0818 | locus YJL164C, strain tpk1, stronger effect = lower value 0.0731 | locus YJL166W, strain qcr8, stronger effect = lower value 0.0704 | locus YJL168C, strain set2, stronger effect = lower value 0.121 | locus YJL187C, strain SWE1 (second series), stronger effect = lower value 0.103 | locus YJR075W, strain HOC1, stronger effect = lower value 0.119 | locus YKL009W, strain mrt4, stronger effect = lower value 0.807 | locus YKL160W, strain elf1, stronger effect = lower value 0.12 | locus YKR001C, strain vps1, stronger effect = lower value 0.0859 | locus YKR026C, strain gcn3, stronger effect = lower value 0.0875 | locus YKR091W, strain srl3, stronger effect = lower value 0.109 | locus YLL001W, strain dnm1, stronger effect = lower value 0.074 | locus YLL026W, stronger effect = lower value 0.0713 | locus YLL041C, strain sdh2, stronger effect = lower value 0.075 | locus YLR027C, strain aat2, stronger effect = lower value 0.0705 | locus YLR039C, strain RIC1, stronger effect = lower value 0.33 | locus YLR058C, strain SHM2, stronger effect = lower value 0.0802 | locus YLR102C, strain apc9, stronger effect = lower value 0.088 | locus YLR221C, strain rsa3, stronger effect = lower value 0.0678 | locus YLR258W, strain gsy2, stronger effect = lower value 0.0842 | locus YLR262C, strain YPT6 (second series), stronger effect = lower value 0.341 | locus YLR268W, strain sec22, stronger effect = lower value 0.0987 | locus YLR320W, strain mms22, stronger effect = lower value 0.091 | locus YLR342W, strain FKS1 (second series), stronger effect = lower value 0.0987 | locus YLR342W, strain FKS1, stronger effect = lower value 0.0952 | locus YLR357W, strain rsc2, stronger effect = lower value 0.172 | locus YLR370C, strain arc18, stronger effect = lower value 0.066 | locus YLR371W, strain rom2, stronger effect = lower value 0.0867 | locus YLR384C, strain iki3, stronger effect = lower value 0.702 | locus YLR418C, strain cdc73, stronger effect = lower value 0.127 | locus YML016C, strain PPZ1, stronger effect = lower value 0.0701 | locus YML032C, strain rad52, stronger effect = lower value 0.112 | locus YML120C, strain ndi1, stronger effect = lower value 0.0773 | locus YML124C, strain tub3, stronger effect = lower value 0.0964 | locus YMR058W, strain fet3, stronger effect = lower value 0.0836 | locus YMR078C, strain ctf18, stronger effect = lower value 0.0876 | locus YMR125W, strain sto1, stronger effect = lower value 0.089 | locus YMR129W, stronger effect = lower value 0.0739 | locus YMR205C, strain PFK2, stronger effect = lower value 0.15 | locus YMR223W, strain ubp8, stronger effect = lower value 0.0986 | locus YMR231W, strain pep5, stronger effect = lower value 0.319 | locus YMR307W, strain GAS1, stronger effect = lower value 0.145 | locus YNL067W, strain RPL9B, stronger effect = lower value 0.132 | locus YNL071W, strain lat1, stronger effect = lower value 0.0643 | locus YNL209W, strain ssb2, stronger effect = lower value 0.19 | locus YNL233W, strain BNI4, stronger effect = lower value 0.0774 | locus YNL248C, strain rpa49, stronger effect = lower value 0.079 | locus YNL250W, strain rad50, stronger effect = lower value 0.889 | locus YNL271C, strain bni1, stronger effect = lower value 0.848 | locus YNL298W, strain CLA4, stronger effect = lower value 0.767 | locus YNL307C, strain MCK1, stronger effect = lower value 0.0706 | locus YNL322C, strain KRE1 (second series), stronger effect = lower value 0.0978 | locus YNR049C, strain mso1, stronger effect = lower value 0.0668 | locus YNR052C, strain pop2, stronger effect = lower value 0.282 | locus YOL147C, strain pex11, stronger effect = lower value 0.0757 | locus YOR001W, strain rrp6, stronger effect = lower value 0.083 | locus YOR061W, strain CKA2, stronger effect = lower value 0.0862 | locus YOR069W, strain VPS5, stronger effect = lower value 0.104 | locus YOR070C, strain gyp1, stronger effect = lower value 0.151 | locus YOR080W, strain dia2, stronger effect = lower value 0.277 | locus YOR083W, strain WHI5, stronger effect = lower value 0.134 | locus YOR106W, strain vam3, stronger effect = lower value 0.0987 | locus YOR136W, strain idh2, stronger effect = lower value 0.108 | locus YOR144C, strain elg1, stronger effect = lower value 0.0812 | locus YOR184W, strain ser1, stronger effect = lower value 0.0846 | locus YOR265W, strain rbl2, stronger effect = lower value 0.0812 | locus YOR270C, strain vph1, stronger effect = lower value 0.0993 | locus YOR290C, strain snf2, stronger effect = lower value 0.074 | locus YOR316C, strain cot1, stronger effect = lower value 0.0883 | locus YPL051W, strain arl3, stronger effect = lower value 0.436 | locus YPL055C, strain LGE1, stronger effect = lower value 0.137 | locus YPL078C, strain atp4, stronger effect = lower value 0.0699 | locus YPL106C, strain sse1, stronger effect = lower value 0.154 | locus YPL240C, strain hsp82, stronger effect = lower value 0.0838 | locus YPR119W, strain clb2, stronger effect = lower value 0.0943 | locus YPR163C, strain tif3, stronger effect = lower value 0.0947 | locus YPR167C, strain met16, stronger effect = lower value 0.0878 | strain wtn01, stronger effect = lower value 0.0815
0.0614 (active) and 1.03 (inactive): locus YJL095W, strain BCK1, stronger effect = lower value
